A short description of test [1]: qHTS RealTime-Glo MT Cell Viability Assay in HEK293 cells - 0 hour (AID 1224880). Further: top concentration of the series differs between compounds; nearly all actives have a fitted effect of over 45% in size. The method, boiled down:
(§1)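 600 HEK293 cells per well, dispensed already mixed with RealTime-Glo MT reagents. Compound dosing came 5 h later. The same wells were read for luminescence at 0, 8, 16, 24, 32 and 40 h of exposure at 37 C.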
Background: In qHTS, concentration-response curves come from the screen itself.

A short description of test [2]: A CellTox Green Cytotoxicity Assay to monitor cytotoxicity in HEK293 cells - 32 hour (AID 1224881). Further: nearly all actives have a fitted effect of over 40% in size. Further: potency means the concentration at half of the fitted maximal effect. The procedure, abridged: (§2)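 Dead-cell fluorescence measured kinetically: asymmetric cyanine dye, HEK293, 600 cells/well, 5 h settle, 23 nL cpd/DMSO, 37 C, reads 0–40 h every 8 h.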
A short description of test [3]: A CellTox Green Cytotoxicity Assay to monitor cytotoxicity in HepG2 cells - 0 hour (AID 1224882). Further: nearly all actives have a fitted effect of over 35% in size. Further: potency means the concentration at half of the fitted maximal effect. The method, boiled down: (§3)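 First, HepG2 cells (600/well) mixed with reagent were plated; second, after 5 h at 37 C they received compounds via pintool; third, fluorescence was measured at 0 h through 40 h at 8 h intervals.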
Test [4] in a line: A CellTox Green Cytotoxicity Assay to monitor cytotoxicity in HepG2 cells - 32 hour (AID 1224883). Further: nearly all actives have a fitted effect of over 50% in size. Further: potency means the concentration at half of the fitted maximal effect. The method, boiled down:
as §3

Test [5] can be described thus: A CellTox Green Cytotoxicity Assay to monitor cytotoxicity in HEK293 cells - 8 hour (AID 1224884). Further: nearly all actives have a fitted effect of over 35% in size. Further: potency means the concentration at half of the fitted maximal effect. The procedure, abridged: as §2
Test [6] can be described thus: qHTS RealTime-Glo MT Cell Viability Assay in HepG2 cells - 16 hour (AID 1224885). Further: nearly all actives have a fitted effect of over 50% in size. Further: potency means the concentration at half of the fitted maximal effect. The procedure, abridged: (§4)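 Compound treatment began 5 h after plating HepG2 cells (600/well) with NanoLuc luciferase and prosubstrate. Plates stayed at 37 C for 40 h; luminescence was captured at six time points, 0 h through 40 h.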
Test [7] in a line: qHTS RealTime-Glo MT Cell Viability Assay in HEK293 cells - 24 hour (AID 1224886). Further: nearly all actives have a fitted effect of over 50% in size. Further: potency means the concentration at half of the fitted maximal effect. The procedure, abridged:
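Quantitative high-throughput screen of the Tox21 10K library in HEK293: cells and RealTime-Glo reagents plated together, compound added at 5 h, luminescence monitored through 40 h at 37 C.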

Test [8] can be described thus: A CellTox Green Cytotoxicity Assay to monitor cytotoxicity in HEK293 cells - 16 hour (AID 1224888). Further: nearly all actives have a fitted effect of over 35% in size. Further: potency means the concentration at half of the fitted maximal effect. The procedure, abridged:
as §2

A short description of test [9]: qHTS RealTime-Glo MT Cell Viability Assay in HepG2 cells - 0 hour (AID 1224889). Further: nearly all actives have a fitted effect of over 50% in size. Further: potency means the concentration at half of the fitted maximal effect. The procedure, abridged: as §4
Test [10] is described as follows: qHTS RealTime-Glo MT Cell Viability Assay in HEK293 cells - 8 hour (AID 1224887). The method, boiled down:
as §1

Values joined by “and” are separate entries in the source; they are usually repeats but may differ in a detail not shown here. Identical values can stand only once. Results filed as inconclusive are left out. Some compounds were tested as several samples or in several runs, with calls that do not always agree. Active and inactive are the calls of the source. The call rests on the fitted dose curve; in most records, active means well fitted curve in the direction sought with a large enough effect in the repeat runs; inconclusive means weak or mixed curves; inactive means no such curve, though single readings can be large; an effect the other way counts as inactive or inconclusive.

For the compound `Cc1ccc(C(=O)c2cc(O)c(O)c([N+](=O)[O-])c2)cc1`, the Potency result in test [1], in [2], in test [3], in test [4], in test [5] and in test [6] was “inactive” in each case. The Potency entry in test [7], in test [8] and in [9] was “inactive” throughout.
With `c1cc(N(CC2CO2)CC2CO2)ccc1OCC1CO1` (centres undefined), the Potency result in test [1], in [2], in test [3], in test [4], in test [5] and in test [6] was “inactive” throughout. In addition, the Potency entry in test [10], in test [8] and in test [9] was “inactive” throughout.
For the compound `O=C1OC2(c3cc(Br)c(O)c(Br)c3Oc3c2cc(Br)c(O)c3Br)c2c(Cl)c(Cl)c(Cl)c(Cl)c21`, the Potency is 4.91 µM (active) and 26.5 µM (active) in test [2]; 39 µM (active) and 26.5 µM (active) in [3]; 3.1 µM (active) and 23.6 µM (active) in [4]; 3.9 µM (active) and 23.6 µM (active) in [5]; 2.76 µM (active) and 23.6 µM (active) in test [8]; 55 µM (active) in test [9]. In addition, the Potency entry in [6] and in [7] was “inactive” in each case.
On to `c1ccncc1`, for which the Potency entry in [2], in [3], in test [4], in test [5], in test [6] and in [7] was “inactive” throughout. For the same compound, the Potency result in [10], in test [8] and in test [9] was “inactive” throughout.
With `NC=O`, the Potency entry in test [1], in test [2], in test [3], in [4], in test [5] and in test [6] was “inactive” in each case. Also, the Potency entry in [7], in test [8] and in test [9] was “inactive” each time.
With `OC1CCCCCCCCCCC1`, the Potency entry in [1], in test [6], in test [7] and in test [9] was “inactive” in each case. For the same compound, the Potency result in [2] is “inactive and 43.6 µM (active)”; in test [3] it was “inactive and 27.5 µM (active)”; in test [4], 44.1 µM (active) and 43.6 µM (active); in [5], “inactive and 43.6 µM (active)”.
With `C#C[C@]1(O)CC[C@H]2[C@@H]3CCc4cc(OC)ccc4[C@H]3CC[C@@]21C`, the Potency entry in [1], in [3], in test [5], in test [6], in test [8] and in test [9] was “inactive” in each case. The Potency in test [4] was 23.9 µM (active); in [7] it was 34.7 µM (active) and 19 µM (active).
Turning to `CCC(C)OC(=O)c1ccc(O)cc1` (centres undefined), the Potency entry in [1], in [2], in test [3], in test [5], in [6] and in test [10] was “inactive” throughout. For the same compound, the Potency entry in [8] and in test [9] was “inactive” each time.
In the case of `CN(C)CCC=C1c2ccccc2CCc2ccccc21`, the Potency entry in test [2], in [3], in [5], in [6], in test [7] and in test [8] was “inactive” each time. Further, the Potency in test [4] was 55 µM (active) and 43.6 µM (active) and 26.8 µM (active).
As to `O=C(c1ccccc1)c1ccc(O)cc1O`, the Potency entry in test [1], in test [2], in test [3], in [5], in test [6] and in test [7] was “inactive” throughout. In addition, the Potency entry in [8] and in test [9] was “inactive” in each case. In addition, the Potency result in test [4] is “inactive and 43.6 µM (active)”.
`O=C1c2cccc(O)c2C(=O)c2c(O)cccc21`: the Potency result in test [1], in test [2], in [3], in test [4], in test [5] and in [6] was “inactive” throughout. The Potency result in [8] and in test [9] was “inactive” each time.
`CCC(C)c1ccccc1O` (centres undefined): the Potency entry in test [1], in test [3], in [5], in test [6], in test [7] and in test [9] was “inactive” each time. Also, the results for the Potency in [2] and in test [4] were 38.6 µM (active) and 48.6 µM (active), respectively.
Turning to `CC(CCC(=O)O)(c1ccc(O)cc1)c1ccc(O)cc1`, the Potency result in test [1], in test [2], in test [3], in test [4], in [5] and in test [6] was “inactive” throughout. Further, the Potency result in test [7], in test [8] and in test [9] was “inactive” in each case.
Turning to `c1cc(-c2ccncc2)ccn1`, the Potency result in test [1], in [2], in test [3], in test [4], in test [5] and in test [6] was “inactive” each time. Besides, the Potency entry in [7], in test [8] and in test [9] was “inactive” in each case.
On to `COc1cc([C@@H]2c3cc4c(cc3[C@H](O)[C@H]3COC(=O)[C@H]23)OCO4)cc(OC)c1OC`, for which the Potency entry in test [1], in test [2], in [3], in test [4], in test [5] and in test [6] was “inactive” throughout. The Potency result in [10], in test [8] and in test [9] was “inactive” each time.
For `Cn1cnc([N+](=O)[O-])c1Sc1ncnc2nc[nH]c12`, the Potency result in [1], in test [3], in [5], in test [6], in test [10] and in test [8] was “inactive” in each case. Further, in test [9], the Potency result is “inactive”. The Potency in [2] was 30.7 µM (active) and inactive; in test [4], 54.5 µM (active) and inactive.
In the case of `Oc1ccc(O)cc1`, the Potency result in test [1], in test [2], in test [3], in test [4], in test [5] and in [6] was “inactive” each time. Moreover, the Potency result in test [8] and in test [9] was “inactive” throughout.
Take `COc1ccccc1/C=C/C=O`: the Potency result in test [1], in test [2], in [3], in [4], in [5] and in [6] was “inactive” in each case. In addition, the Potency result in test [10], in test [8] and in [9] was “inactive” throughout.
Turning to `C#C[C@]1(O)CC[C@H]2[C@@H]3CCC4=Cc5oncc5C[C@]4(C)[C@H]3CC[C@@]21C`, the Potency in test [2] was 49 µM (active). The Potency entry in [3], in test [4], in [5] and in test [8] was “inactive” each time.
For the compound `CC(=O)O[C@]1(C(C)=O)CC[C@H]2[C@@H]3C=C(Cl)C4=CC(=O)[C@@H]5C[C@@H]5[C@]4(C)[C@H]3CC[C@@]21C`, the Potency result in test [1], in test [2], in [3], in test [4], in [5] and in test [10] was “inactive” in each case. Moreover, the Potency entry in test [8] and in test [9] was “inactive” each time. For the same compound, the Potency in test [7] was 21.9 µM (active).
Turning to `CCCCc1oc2ccccc2c1C(=O)c1cc(I)c(OCCN(CC)CC)c(I)c1`, the Potency entry in test [1], in [3], in test [5] and in test [9] was “inactive” in each case. Besides, the Potency in [2] was 44 µM (active); in test [4], 34.9 µM (active) and 26.8 µM (active); in [6] it was 39.2 µM (active); in [7], 34.9 µM (active) and 23.9 µM (active).
As for `O=CCCCC=O`, the Potency entry in test [1], in test [2], in test [3], in test [5], in test [6] and in test [10] was “inactive” throughout. In addition, the Potency result in [8] and in test [9] was “inactive” in each case. Besides, the Potency in test [7] was 42.1 µM (active) and inactive.
